This is a sample that favours compounds with a hit; in the whole collection about 5.7% have one here.
GLP-1R inv ag: GLP-1 receptor (human) inverse agonism. P43220. HEK293 GLP-1R CRE-luciferase, luminescence, 24 h; GLP-1R form is constitutively active. Potency, µM (series often up to 38.3 µM), hits mostly inhibitors. actives 1.6% (n = 410,000). AID 624417; further: nearly all actives have a fitted effect of over 55% in size
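Inverse agonists were sought by their lowering of basal cAMP reporter luciferase output in HEK293 cells stably carrying constitutively active human GLP-1R, after 24 h compound treatment.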
GLP-1R agonist: GLP-1 receptor (human) agonism | P43220 | HEK293 GLP-1R CRE-luciferase, luminescence, 4-6 h; cells express a hypersensitive GLP-1R form | Potency, µM (highest dose often 45.6 µM), most hits filed as activators | actives 0.007% (n = 380,000) | AID 624172
DRD3 agonist: activates the human D3 dopamine receptor. AID 652048. actives 0.58% (n = 410,000). D3R DiscoveRx beta-arrestin cells, luminescence, 90 min. max activation, %. P35462; in the data active means max activation above about 30%
Target sequence (P35462 whole entry, looked up): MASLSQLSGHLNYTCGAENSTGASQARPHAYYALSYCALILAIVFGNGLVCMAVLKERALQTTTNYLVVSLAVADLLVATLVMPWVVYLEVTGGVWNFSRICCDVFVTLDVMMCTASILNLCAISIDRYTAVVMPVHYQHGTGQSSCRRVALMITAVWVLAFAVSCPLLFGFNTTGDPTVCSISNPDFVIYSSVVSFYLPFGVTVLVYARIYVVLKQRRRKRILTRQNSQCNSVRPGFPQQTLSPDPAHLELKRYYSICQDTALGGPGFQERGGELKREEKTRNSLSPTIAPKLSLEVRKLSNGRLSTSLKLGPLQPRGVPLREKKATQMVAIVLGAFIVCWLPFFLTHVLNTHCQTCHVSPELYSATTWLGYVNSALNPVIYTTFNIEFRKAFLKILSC
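Agonist mode: compounds and dopamine controls were applied to plated cells for 90 min at 37 degrees C after an overnight attachment at 1500 cells/well. Luminescent read-out followed 30 - 60 minutes at room temperature with DiscoveRx detection reagent.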
ClpP mod: qHTS Assay for Activators of ClpP. ATP-dependent Clp protease proteolytic subunit (Bacillus subtilis (strain 168)), P80244. purified B. subtilis ClpP, FRET peptide cleavage, 20 min. Potency, µM (doses to about 57.5 µM). actives 1.9% (n = 340,000). AID 651965, 2013; active means well fitted falling curve with a large enough effect; inconclusive means small, poorly fitted or top-dose-only effect; inactive means no such curve, though single readings can be large or run the other way; further: the source files actives as falling curves though it sought activators and does not explain the sign; nearly all actives have a fitted effect of over 65% in size
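FRET quenching reversal measured ClpP activation: 10 microg/mL B. subtilis ClpP at pH 8 with the FRET-FV decapeptide, read at 430 nm after 320 nm excitation. The 20-min minus 0-min signal was scaled between DMSO/no-enzyme wells and ADEP (5.8 microM final).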
HEK293 tox: cytotoxicity counter-screen for GLP-1 receptor inverse agonists; HEK293 cAMP-luciferase reporter cells, luminescence, 24 h; Potency, µM (highest dose often 38.3 µM), hits mostly inhibitors; actives 0.13% (n = 410,000); AID 624418;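 further: loss of luciferase light is scored as toxicity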
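A 23 nL compound transfer followed 12 hours of cell culture at 37 deg C; exposure then lasted 24 hr. Luciferase assay detection reagent was dispensed and plates read for luminescence after a 12 min room-temperature wait.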
D3 antag: D3 dopamine receptor (human) antagonism | max response, negative = inhibition, % | actives 2.5% (n = 360,000) | AID 652054 | D3R cells, DiscoveRx beta-arrestin luminescence, antagonist mode; hits give low values; in the data active means max response below about -50%; inconclusive means no clear call, values can overlap the other calls
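Cells plated overnight at 1500 cells/well, then exposed to library compounds with dopamine controls for 90 minutes at 37 degrees C. DiscoveRx reagent added for 30–60 minutes at room temperature; luminescence read, quantitative HTS format.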
Large screens that a line does not name were inactive. Unless noted, the call rests on the fitted dose curve; in most records, active means well fitted curve in the direction sought with a large enough effect; inconclusive means small, poorly fitted or top-dose-only effect, or another doubt; inactive means no such curve, though single readings can be large; an effect the other way counts as inactive or inconclusive.

Cc1nc(Sc2nnnn2C2CC2)c2c(-c3ccccc3)csc2n1	none (no result: GLP-1R inv ag, GLP-1R agonist, DRD3 agonist, HEK293 tox, D3 antag)
Cc1nc2c(C(=O)N3CCOCC3)cnn2c(C)c1Cc1ccc(Cl)cc1	ClpP mod 28µM
COc1c(C)cc(Br)cc1C(=O)Nc1cccc(NC(=O)c2ccco2)c1	GLP-1R inv ag inconclusive, ClpP mod 28.2µM
CC(C)NC(=O)Cn1nc(C(F)(F)F)c2c1CCC2	none
O=C(Nc1ccc(F)cc1F)c1cc2nc3c(c(C(F)(F)F)n2n1)CCCC3	none
COc1cccc(NC(=O)C2CCN(Cc3cnn(-c4ccccc4)c3-n3cccc3)CC2)c1	GLP-1R inv ag inconclusive, D3 antag -50
Cc1cc(Br)ccc1NC(=O)c1coc(=O)c2ccccc12	none (no result: GLP-1R agonist, D3 antag)
NC(N)=N/N=C(\N=Nc1ccccc1)c1cccc2cccnc12	none
O=c1[nH]c(=S)[nH]c2c1[C@H](C1CC1)O[C@H](CCc1ccccc1)C2	GLP-1R inv ag inconclusive, D3 antag -84
CC(C)(C)NC(=O)[C@H]1CN(Cc2cccnc2)CCN1C[C@@H](O)C[C@@H](Cc1ccccc1)C(=O)N[C@H]1c2ccccc2C[C@H]1O	none (no result: GLP-1R inv ag, DRD3 agonist, ClpP mod, HEK293 tox, D3 antag)
CCCC[C@@H](CC)COC(=O)C[C@H](C(=O)OC[C@H](CC)CCCC)S(=O)(=O)O	none (no result: GLP-1R inv ag, DRD3 agonist, ClpP mod, HEK293 tox, D3 antag)
CC(C)c1ncc([N+](=O)[O-])n1C	none (no result: GLP-1R inv ag, ClpP mod, HEK293 tox, D3 antag)
COC(=O)c1ccccc1NC(=O)Cn1nc(C(F)(F)F)c2c1CCCC2	GLP-1R inv ag 11µM (no result: GLP-1R agonist, D3 antag)
COc1cc(OC)c2c(C)cc(=O)oc2c1C(CCN1CCN(c2ccccc2)CC1)c1ccc2c(c1)OCO2 (stereo not given)	GLP-1R inv ag inconclusive, ClpP mod 31.6µM, HEK293 tox inconclusive
Cn1cccc1-c1cc(C(=O)N/N=C/c2ccc(F)cc2)[nH]n1	D3 antag -82 (no result: ClpP mod)
CCCCOc1ccc(C(=O)OC2CC(C)N(C)CC2C)cc1 (stereo not given)	GLP-1R inv ag 3.5µM
COc1ccc(N(Cc2cc(=O)[nH]c3ccccc23)C(=O)CCl)cc1	none (no result: ClpP mod)
OC(COCc1cccs1)CN1CCCCCC1 (stereo not given)	none
O=S(=O)(Nc1cccc(S(=O)(=O)N2CCCCCC2)c1)c1ccccc1	GLP-1R inv ag inconclusive, DRD3 agonist 33 (no result: ClpP mod)
COc1cccc(C2C(C#N)=C(N)OC3=C2C(=O)CC(c2ccco2)C3)c1OCc1ccc(F)cc1 (stereo not given)	GLP-1R inv ag inconclusive
O=c1ccn([C@@H]2O[C@H](CNS(=O)(=O)c3csc(-c4ccno4)c3)[C@@H](O)[C@H]2O)c(=O)[nH]1	DRD3 agonist 44
Cc1ccc(CNC(=O)CN2CCCN(Cc3ccc(F)cc3)S2(=O)=O)cc1	none (no result: GLP-1R agonist, D3 antag)
Cc1onc(-c2ccccc2Cl)c1C(=O)NCc1ccccn1	D3 antag -58.1

Assay outcomes: PubChem BioAssay, National Center for Advancing Translational Sciences (NCATS)
